Compound activity (PubChem BioAssay)
In the library only some 19% were active in any assay of this set; here they are far more common.
HT1080 IDH1KD tx: qHTS for induction of synthetic lethality in tumor cells producing 2HG: qHTS for the HT-1080-IDH1KD cell line | HT-1080 IDH1 knockdown viability, ATP luminescence, 48 h | Potency, µM (top dose mostly 46.1 µM), without a hit: top-dose activity, negative = toxicity, hits mostly cytotoxic | 2% of 360,000 active | AID 686971, 2013;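 further: 0% = DMSO wells and -100% = cell-free medium wells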
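After a 2 h attachment period, IDH1KD HT-1080 cells took pin-transferred compound for 48 h at 37 °C; ATP-based luminescence after 10 min room-temperature reagent incubation reported viability.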
TDP1 cell CPT: qHTS for Inhibitors of human tyrosyl-DNA phosphodiesterase 1 (TDP1): qHTS in cells in presence of CPT; chicken DT40 Tdp1-/-;hTDP1 cells + 20 nM CPT, ATP luminescence, 48 h; Potency, µM (top dose mostly 46.2 µM), for inactives: at the highest dose activity change, negative = growth inhibition, actives largely listed as inhibitors; 12% of 420,000 active; AID 686979, 2013; further: nearly all actives have a fitted effect of over 55% in size
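Cell growth measured by CellTiter-Glo luminescence after a minimum 48 h, 37 C compound exposure with 20 nM CPT in Tdp1-knockout DT40 cells stably expressing hTDP1, seeded 400/well; qHTS titration format.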
KB-V1 MDR tox: qHTS assay for MDR1-selective chemotherapeutics: Primary screen using the drug-selected MDR subline cells KB-V1. KB-V1 MDR cells viability, CellTiter-Glo, 72 h. Potency, µM (series often up to 46.1 µM), most hits filed as cytotoxic. 3.4% of 400,000 active; further: nearly all actives have a fitted effect of over 60% in size
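Readout: CellTiter-Glo luminescence, 10 min after addition. Cells: KB-V1 MDR subline, 72 h at 37 degrees C with compound. Analysis: corrected, normalized data fitted to concentration-effect curves.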
HT1080-NT tox: qHTS for induction of synthetic lethality in tumor cells producing 2HG: qHTS for the HT-1080-NT fibrosarcoma cell line; HT-1080-NT fibrosarcoma viability, CellTiter-Glo ATP luminescence, 48 h; Potency, µM (highest dose often 46.1 µM), inactives show at the top dose activity, negative = less viability, usual class: cytotoxic; 1.6% of 360,000 active;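 further: NT is the 2HG producing partner of a matched IDH1 knockdown line; 0% = DMSO-treated cells and -100% = media-only wells without cells; nearly all actives have a fitted effect of over 55% in size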
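A 48-hour cytotoxicity screen used HT-1080-NT cells plated 2 hours before compound delivery. ATP-based CellTiter-Glo luminescence measured viability, normalized to DMSO and no-cell controls.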
KB-3-1 cytotox: qHTS assay for MDR1-selective chemotherapeutics: Primary screen using the parental adenocarcinoma cell KB-3-1. Potency, µM (doses to about 46.1 µM), hits mostly cytotoxic. AID 1347075, 2019. 1.4% of 400,000 active. KB-3-1 viability, CellTiter-Glo ATP luminescence, 72 h; further: nearly all actives have a fitted effect of over 60% in size
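KB-3-1 parental drug-naive adenocarcinoma cells in DMEM/10% FBS, incubated 72 h at 37 C with pin-transferred compounds across a concentration series. Viability by CellTiter-Glo luminescence; concentration-response curves fitted after normalization.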
TDP1 cell noCPT: qHTS for Inhibitors of human tyrosyl-DNA phosphodiesterase 1 (TDP1): qHTS in cells in absence of CPT. AID 686978, 2013. 15% of 420,000 active. DT40 Tdp1-/- hTDP1 cells, no CPT, ATP luminescence, 48 h. Potency, µM (titrated, usually from 46.2 µM), without a hit: at the highest dose activity change, negative = growth inhibition, hits mostly inhibitors; further: nearly all actives have a fitted effect of over 55% in size
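Cells were dispensed at 400 per well, compounds added by pin tool, plates incubated ≥48 hr at 37 °C, then CellTiter-Glo added for 30 min at room temperature before luminescence reading. Line: DT40 Tdp1-/- complemented with hTDP1; camptothecin omitted.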
Starred values were filed as active, the others as inactive; i = inactive; u = inconclusive; x = no result given. The call rests on the fitted dose curve; in most records, active means well fitted curve in the direction sought with a large enough effect; inconclusive means small, poorly fitted or top-dose-only effect, or another doubt; inactive means no such curve, though single readings can be large; an effect the other way counts as inactive or inconclusive. Unless noted, on the % scale 0 is the no-effect control and ±100 the full control effect; potency means the concentration at half of the fitted maximal effect.

SMILES	HT1080 IDH1KD tx	TDP1 cell CPT	KB-V1 MDR tox	HT1080-NT tox	KB-3-1 cytotox	TDP1 cell noCPT
COc1ccccc1C(=O)NCC(=O)NNC(=O)C1COc2ccccc2O1 (configuration not stated)	13%	-2%	u	11%	i	-1%
CCCCNC(=O)C1C(c2ccc(OC)cc2)=Nc2ccccc2N1C(=O)Cc1cc(OC)cc(OC)c1 (configuration not stated)	-11%	u	u	-3%	i	u
CCOC(=O)C1=C(C)N(C)C(C)=C(C(=O)OCC)C1c1ccsc1	0%	u	u	-2%	i	15µM*
CS(=O)(=O)c1ccc(C(=O)N2CCN(C(=O)c3ccco3)CC2)cc1	4%	2%	i	1%	i	12%
Cc1ccc(C)c(N2CCN(C(=O)C(C)n3c(C)c4cnn(-c5ccccc5)c(=O)c4c3C)CC2)c1 (configuration not stated)	x	21µM*	i	x	i	16µM*
CC(=O)c1ccc(NC(=O)CN(c2c(C)cccc2C)S(C)(=O)=O)cc1	0%	-1%	i	1%	i	-10%
O=C(N/N=C/c1cccc(F)c1)c1cc(-c2ccco2)nc2ccccc12	16µM*	15µM*	u	u	u	10µM*
COc1ccc(CC(=O)Nc2ccc3c(c2)CCC3)cc1OC	-16%	u	i	-2%	i	9.2µM*
COc1ccc(-c2nc3c4ccccc4n(CC(=O)N4CCN(c5ccccc5OC)CC4)c(=O)n3n2)cc1	x	u	i	x	i	-19%
COc1ccc(NC(=O)C2CCN(c3nc(C)nc4c3CCC4)CC2)cc1	-16%	12µM*	i	u	u	16µM*
O=C(/C=C/[C@H]1O[C@@H](n2ccc(=O)[nH]c2=O)[C@H](O)[C@@H]1O)NCCN1CCCCC1	25%	3%	i	16%	i	1%
CCOc1ccccc1C(=O)N[C@H](C(=O)OCc1cc([N+](=O)[O-])cc2c1OCOC2)C(C)C	u	u	5.8µM*	-2%	i	16µM*
COc1ccc(NC(=O)CSc2nc(-c3ccccc3)nc3c2Cc2c(CO)cnc(C)c2O3)cc1Cl	x	7%	i	x	i	5%
COc1ccc(NC(=O)Cn2c(=O)sc3ccccc32)cc1	0%	1%	i	-3%	i	-18%
O=C(c1ccc(N2CCCC2=O)cc1)N1CCN(c2cccc(C(F)(F)F)c2)CC1	-5%	16µM*	u	-1%	i	23µM*
COc1cc(OC)cc(C(=O)Nc2cc(-c3nc4cccnc4s3)ccc2C)c1	x	u	i	x	i	10µM*
O=C(NCc1ccco1)c1ccccc1Br	2%	u	i	8%	i	u
O=C(/C(=C\c1ccccc1)c1nc2ccccc2[nH]1)c1ccc(Cl)cc1	3.3µM*	7.3µM*	u	3.7µM*	u	6.5µM*
C/C(=N\NC(=S)Nc1ccccc1C)c1ccc(O)cc1	-3%	u	i	-10%	i	u
COc1cc(/C=N/NC(=O)c2cc(-c3ccccc3Cl)nc3ccccc23)cc(OC)c1O	u	u	i	u	i	6.5µM*
CC(=O)N1CCN(C(c2ccccc2)c2nnnn2C(C)(C)C)CC1 (configuration not stated)	29%	5%	i	19%	i	-14%
CCOc1cc(/C=N/N=C(\N)c2nonc2N)cc(Br)c1OCc1cccc2ccccc12	18µM*	23µM*	u	23µM*	u	13µM*
O=C(Nc1ccc(N2CCCC2)cc1)c1cccc(-c2cc3ccccc3oc2=O)c1	0%	16µM*	i	7%	i	23µM*
CN(C)c1ccc(CNC(=O)CCc2ccc(S(=O)(=O)N3CCCCCC3)cc2)cc1	-6%	u	i	-15%	i	15µM*
CCN(c1ccccc1)S(=O)(=O)c1ccc(Cl)c(NC(=O)CNC(C)c2ccccc2)c1 (configuration not stated)	-9%	21µM*	16µM*	-9%	u	u
SMILES	HT1080 IDH1KD tx	TDP1 cell CPT	KB-V1 MDR tox	HT1080-NT tox	KB-3-1 cytotox	TDP1 cell noCPT
C=CCc1cccc2cc(-c3nc4ccc(C(=O)O)cc4[nH]3)c(=O)oc12	x	1%	i	x	i	-11%
O=C(CCSc1ccc(Cl)cc1)N1CCN(S(=O)(=O)c2ccccc2)CC1	-11%	21µM*	21µM*	-8%	i	18µM*
CNC(=S)NNC(=O)c1ccccc1Cl	3%	3%	u	10%	i	0%
COc1ccc(C2c3cc4c(cc3OC(NNC(N)=O)C2C)OCO4)cc1 (configuration not stated)	16µM*	u	9.2µM*	u	6.5µM*	u
CCOc1ccccc1OCC(=O)NCc1ccco1	-26%	29µM*	i	-17%	i	13µM*
COc1cc(/C=N/NC(=O)c2cc(-c3ccco3)nc3ccccc23)cc(OC)c1O	-15%	10µM*	i	-24%	i	u
CCc1ccc(NC(=O)CSc2nc3c([nH]c4ccccc43)c(=O)n2-c2ccc(C)cc2)cc1	x	-24%	i	x	i	u
